PubChem BioAssay AID1626 (SRMLSC, 2009)
The campaign covered roughly 220,000 compounds. About 2,000 (0.91%) were called active. Another 2% or so got no clear call; they are omitted. Cut-off read from the data, not from the text of the source: inconclusive = inhibition above about 80% without an active follow-up result; inactive = below that; test concentration not stated here. Not all results are given here. Potency and affinity values are given separately.

test: M. tuberculosis H37Rv growth inhibitors, H37Rv strain (AID 1626); conditions: hits give high values, concentration not given here;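 note: bacteria incubated seven days before Alamar blue readout; 0% = bacteria only wells and 100% = bacteria with antibiotic wells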

| Compound | inhibition |
| --- | --- |
| CN(C)C(CNC(=O)c1cc(S(=O)(=O)N(C)c2ccccc2)ccc1Cl)c1cccs1 (stereo unspecified) | -3.17% (inactive) |
| Cc1occc1C(=O)N/N=C/C1=C(N2CCOCC2)C(=C\c2ccc(Cl)cc2)/CC1 | -4.7% (inactive) |
| O=C(NCc1cccnc1)c1ccc(COc2ccccc2Br)cc1 | 12% (inactive) |
| O=C(NCCC(=O)N1CCOCCOCCOCCOCC1)OCc1ccccc1 | -3.39% (inactive) |
| NS(=O)(=O)c1ccc(CNC(=O)c2cc(-c3ccccn3)nc3ccc(Cl)cc23)cc1 | 8.36% (inactive) |
| CCOC(=O)N1CCN(C(=O)c2ccc3nc4ccc(Cl)cc4c(=O)n3c2)CC1 | 2.6% (inactive) |
| CCNC(=O)CN1C(=O)NC(Cc2ccccc2)(Cc2ccccc2)C1=O | -0.94% (inactive) |
| COc1ccc(NC(=O)Nc2ccc(F)cc2F)cc1 | 10.7% (inactive) |
| COc1ccc(CN2C(=O)CS/C2=N/N=C/c2ccccc2)cc1 | -0.88% (inactive) |
| CCNC(=S)N(Cc1c(C)noc1C)c1ccccc1 | -11.8% (inactive) |
| CCOc1cc(/C=N/NC(=O)CSc2nncn2C)ccc1OCc1cccc(C)c1 | 5.11% (inactive) |
| COc1ccc(/C=c2/sc3n(c2=O)C(c2ccccc2OC)C2=C(N=3)c3ccccc3CC2)cc1O (stereo unspecified) | 16.2% (inactive) |
| COc1cccc(C2C3=C(N=c4s/c(=C\c5ccc(O)cc5)c(=O)n42)c2ccccc2CC3)c1OC (stereo unspecified) | 6.52% (inactive) |
| COc1ccccc1C1C2=C(N=c3s/c(=C/c4cccc(OCC(=O)O)c4)c(=O)n31)c1ccccc1CC2 (stereo unspecified) | -4.54% (inactive) |
| COc1cccc(C2C3=C(N=c4s/c(=C\c5ccccc5O)c(=O)n42)c2ccccc2CC3)c1OC (stereo unspecified) | 5.15% (inactive) |
| CCOc1ccc(NC(=O)Nc2ccc(Br)cn2)cc1 | 0.855% (inactive) |
| CCOC(=O)N1CCN(C(=O)c2ccccc2NC(=O)c2ccc(F)cc2)CC1 | 22.6% (inactive) |
| COc1ccc(C2/C=C\CN(C(=O)Oc3ccccc3)CC(=O)N2Cc2ccc(F)cc2)cc1 (stereo unspecified) | 0.77% (inactive) |
| CC(NC(=O)Cn1c(NCCO)nc2ccccc21)C1CC2CCC1C2 (stereo unspecified) | -0.5% (inactive) |
| O=C1C(NS(=O)(=O)c2cccs2)=C(N2CCN(c3cccc(Cl)c3)CC2)C(=O)c2ccccc21 | 72.6% (inactive) |
| O=C1C(NS(=O)(=O)c2cccs2)=C(N2CCN(c3ccccc3)CC2)C(=O)c2ccccc21 | 6.53% (inactive) |
| COc1ccccc1N1C(=O)C2CC=CC(C)C2C1=O (stereo unspecified) | -9.33% (inactive) |
| Cc1sc2nc(CN3CCOCC3)nc(Cl)c2c1C | 1.93% (inactive) |
| Cc1sc2nc(CN3CCOCC3)nc(N3CCOCC3)c2c1C | -5.18% (inactive) |

| Compound | inhibition |
| --- | --- |
| COC(=O)C1(C(F)(F)F)N=C2Sc3ccccc3N2C(N2CCOCC2)=N1 (stereo unspecified) | -2.56% (inactive) |
| COc1ccc(CCNC(=O)COc2ccc(-c3ccc(C#N)cc3)cc2)cc1 | -19.4% (inactive) |
| N#Cc1ccc(-c2ccc(OCC(=O)NCCc3ccccc3)cc2)cc1 | 7.81% (inactive) |
| CN(C)c1ccc(NC(=O)N2CCOCC2)cc1 | -3.81% (inactive) |
| N#Cc1c(NC(=O)CN2C(=O)c3ccccc3C2=O)oc(-c2ccccc2)c1-c1ccccc1 | -4.11% (inactive) |
| Cc1[nH]c2ccccc2c1C(=O)C(=O)NCC1CCCO1 (stereo unspecified) | 7.05% (inactive) |
| Brc1ccc(-c2csc(-c3ccncc3)n2)cc1 | 40.3% (inactive) |
| Cc1ccc(-c2csc(-c3ccncc3)n2)cc1 | -6.57% (inactive) |
| CCCOc1ccc(-c2nc(-c3ccc(N)cc3)cs2)cc1 | 1.99% (inactive) |
| Brc1ccc(-c2csc(Nc3nc(-c4ccc(Br)cc4)cs3)n2)cc1 | 7.47% (inactive) |
| Cc1nc(N2CCN(c3ccccc3)CC2)[nH]c(=O)c1CCC(C)C | 6.58% (inactive) |
| Nc1nc(SCC(=O)N2CCCc3ccccc32)n(-c2ccccc2)n1 | -0.56% (inactive) |
| CCC1S/C(=N\S(=O)(=O)c2cccs2)N(C2CCCCC2)C1=O (stereo unspecified) | -5.04% (inactive) |
| CC1(C)Cc2c(sc(NC(=O)Cc3ccccc3)c2C#N)CO1 | -0.57% (inactive) |
| O=C(NC1CCCCC1)N(Cc1nc2ccccc2c(=O)[nH]1)C1CCCCC1 | 12.6% (inactive) |
| Cc1cccc(Oc2nc(CN3CCOCC3)nc3sc4c(c23)CCCC4)c1 | 14% (inactive) |
| Cc1ccc(Oc2nc(CN3CCOCC3)nc3sc4c(c23)CCC(C)C4)cc1C (stereo unspecified) | 40.8% (inactive) |
| O=C(Nc1ccc2c3c(cccc13)CC2)c1cccc([N+](=O)[O-])c1 | 2.05% (inactive) |
| CC(Cc1ccccc1)NC(=O)/C=C/c1ccc(Cl)cc1 (stereo unspecified) | -0.45% (inactive) |
| CCC(CC)NC(=O)/C=C/c1ccccc1Cl | -14.3% (inactive) |
| COC(=O)[C@H](CC(C)C)NC(=O)NCc1ccc(Cl)cc1 | -2% (inactive) |
| O=C(/C=C/c1ccccc1Cl)NCc1ccccc1 | -0.07% (inactive) |
| CCOC(=O)Nc1ccc2c(c1)nc(CN1CCOCC1)n2C | -2.73% (inactive) |
| CN(C)CCCN(C(=O)c1ccc2c(c1)CCCC2)c1nc2ccc(F)cc2s1 | 62.6% (inactive) |

| Compound | inhibition |
| --- | --- |
| Cc1ccc2nc(N(CCCN(C)C)C(=O)c3ccc(S(=O)(=O)N(C)C)cc3)sc2c1 | -7.66% (inactive) |
| N#Cc1cnn2c1nc(N1CCOCC1)c1ccccc12 | 3.61% (inactive) |
| O=C(O)c1ccc(/C=N/NC(=O)c2ccc(NS(=O)(=O)c3cccs3)cc2)cc1 | 7.29% (inactive) |
| CN(C)CCNC(=S)Nc1ccc(Cl)cc1Cl | 3.74% (inactive) |
| CC(=O)/C(=C/N(C)C)C(=O)Nc1ccc(Cl)cc1Cl | 5.27% (inactive) |
| Cc1cc(=O)n2nc(N3CCC(C(=O)N4CCN(C)CC4)CC3)sc2n1 | -6.22% (inactive) |
| CCN(CC)S(=O)(=O)c1ccc(C)c(NC(=O)Cn2cnc3cc([N+](=O)[O-])ccc3c2=O)c1 | -5.31% (inactive) |
| COc1ccc(-c2nnc(SCC(=O)N3CCc4ccccc4C3)o2)cc1 | 55.5% (inactive) |
| O=C(CSc1nnc(-c2ccccc2)o1)N1CCc2ccccc2C1 | 0.6% (inactive) |
| COc1cccc(CNc2ccc(F)c(Cl)c2)c1OC | 9.35% (inactive) |
| COc1ccc(NC(=O)C(OC)c2ccccc2)cc1Cl (stereo unspecified) | 4.82% (inactive) |
| O=C(/C=C/c1ccc(Cl)cc1)NCc1ccco1 | -3.37% (inactive) |
| CCn1c(SCC(=O)Nc2ccc(C)cc2)nc2nc3c(cc2c1=O)COC(C)(C)C3 | 11.8% (inactive) |
| Nc1o[nH]c(=O)c1Cc1ccccc1 | -2.12% (inactive) |
| CCOC(=O)c1sc(NC(=O)CNCc2cccnc2)c(C(=O)OCC)c1C | 0.97% (inactive) |
| CCOC(=O)c1sc(NC(=O)CCN2C(=O)c3ccccc3C2=O)c(C(=O)OCC)c1C | -2.12% (inactive) |
| CC1CCN(CC(=O)NCc2ccco2)CC1 | -7.7% (inactive) |
| COC(=O)c1sccc1NC(=O)COc1cccc(C)c1 | 0.14% (inactive) |
| O=C(Nc1ccc(CN2CCOCC2)cc1)c1ccc(-c2cccc(Cl)c2)o1 | 8.55% (inactive) |
| O=C(NC(=S)Nc1ccc(CN2CCOCC2)cc1)c1ccc(-c2ccc(Br)cc2)o1 | 42.5% (inactive) |
| NC(=O)c1ccc(NC(=O)c2ccc(CN3CCOCC3)cc2)cc1 | -7.24% (inactive) |
| Cc1cc(CSc2ccccc2)ccc1NC(=O)c1ccc(CN2CCOCC2)cc1 | 7.66% (inactive) |
| CC(OC(=O)c1ccccc1Oc1ccccc1)C(=O)NC1CC1 (stereo unspecified) | 4.72% (inactive) |
| O=S(=O)(Nc1nc2ccccc2nc1-[n+]1ccccc1)c1ccc(Cl)cc1 | -0.65% (inactive) |

| Compound | inhibition |
| --- | --- |
| Nc1cc2c3c(cccc3c1)C(=O)N(CCN1CCCC1)C2=O | 18.6% (inactive) |
| O=C1c2cccc3cc([N+](=O)[O-])cc(c23)C(=O)N1c1ccccc1O | 6.45% (inactive) |
| Cc1nn(-c2ccccc2)c(Cl)c1C(=O)NCC(=O)O | 4.16% (inactive) |
| Fc1cccc(-n2ncc(-c3nnnn3-c3ccccc3)c2C(F)(F)F)c1 | -6.57% (inactive) |
| O=[N+]([O-])c1c(NCCCO)cc(SCc2ccco2)c2nonc12 | 74.7% (inactive) |
| CC(=O)OCCNc1cc(Sc2nc3ccccc3[nH]2)c2nonc2c1[N+](=O)[O-] | -3.19% (inactive) |
| CC(=O)OCCCNc1cc(Sc2ccc(Cl)cc2)c2nonc2c1[N+](=O)[O-] | 8.58% (inactive) |
| CC(=O)OCCCNc1cc(Sc2ccc(C)cc2)c2nonc2c1[N+](=O)[O-] | 13.8% (inactive) |
| O=[N+]([O-])c1c(NCc2ccco2)ccc2nonc12 | -3.46% (inactive) |
| CCC(=O)OCCNc1cc(Sc2nc3ccccc3[nH]2)c2nonc2c1[N+](=O)[O-] | 42.4% (inactive) |
| O=[N+]([O-])c1c(NCCCO)cc(Sc2ccc(Cl)cc2)c2nonc12 | 53.5% (inactive) |
| N/C(=N\OC(=O)COc1ccccc1Cl)c1ccc(Cl)cc1 | 7.15% (inactive) |
| COc1cc2c(cc1OC)CN(C(=O)CSc1nc(N)c(C#N)cc1C#N)CC2 | -0.19% (inactive) |
| CCN(CC)CCN(C(=O)c1ccc(Br)s1)c1nc2cc3c(cc2s1)OCO3 | 4.27% (inactive) |
| CCCCNC(=O)CCCCC(=O)N/N=C/c1ccccc1Cl | -1.94% (inactive) |
| COc1ccc(O)c(C2=Nc3ccccc3N=C(c3ccco3)C2)c1 | 6.13% (inactive) |
| COc1ccc(NC(=O)NC2CCCCC2C)cc1 (stereo unspecified) | 0.36% (inactive) |
| COc1ccc(C2(C(=O)N3CCCC3)CCOCC2)cc1OC | -12.9% (inactive) |
| COc1cc(OC)c2c(-c3ccccc3)cc(=O)oc2c1C(CCN1CCCC1)c1ccc2c(c1)OCO2 (stereo unspecified) | 77% (inactive) |
| CCN(CC)CCC(c1ccc(N(C)C)cc1)c1c(OC)cc(OC)c2c(-c3ccccc3)cc(=O)oc12 (stereo unspecified) | 14.1% (inactive) |
| COc1cc(OC)c2c(-c3ccccc3)cc(=O)oc2c1C(CC(=O)N1CCOCC1)c1ccc2c(c1)OCO2 (stereo unspecified) | 0.96% (inactive) |
| CCN(CC)C(=O)CC(c1ccc2c(c1)OCO2)c1c(OC)cc(OC)c2c(-c3ccccc3)cc(=O)oc12 (stereo unspecified) | -2.83% (inactive) |
| COc1cc(OC)c2ccc(=O)oc2c1C(CCN1CCCC(C)C1)c1ccc2c(c1)OCO2 (stereo unspecified) | -5.64% (inactive) |
| COc1cc(OC)c2c(-c3ccccc3)cc(=O)oc2c1C(CC(=O)N1CCCC1)c1ccc2c(c1)OCO2 (stereo unspecified) | 0.92% (inactive) |
